These results are taken from PubChem BioAssay (NCATS).

Inconclusive results are not listed. Values without a mark were called inactive. Calls of active or inactive are those of the source. Calls come from the whole dose curve; as a rule, active = well fitted inhibition curve with a large enough effect; inconclusive = small, poorly fitted or top-dose-only effect; inactive = flat fitted curve, though single readings scatter.

One experiment relates to CRL-7250. Nature of the experiment: Cytotoxic Profiling of Annotated Libraries Using Quantitative High-Throughput Screening (AID 1296008). For max response: % is set by controls: 0 for no effect and ±100 for the full control effect. Note: potency is the fitted concentration of half-maximal effect. As to conditions: Five cell lines viability, CellTiter-Glo ATP luminescence, 48-72 h; max response: hits give low values. A digest of the protocol:
(§1)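 Compounds were pin-transferred onto cells and incubated 48 or 72 hr at 37 degree Celsius, 95% humidity. CellTiter-Glo was added, plates sat 10 min at room temperature, then ATP-coupled luminescence was imaged as the viability read-out.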

The test system of a further experiment is HEK293. Described as above. As to conditions: Five cell lines viability, CellTiter-Glo ATP luminescence, 48-72 h; max response: hits give low values. In outline:
as §1
(ATP-based viability assays read luminescence as a measure of living cells.)

Experiment [1] relates to HaCat. The experiment is described as above. As to conditions: Five cell lines viability, CellTiter-Glo ATP luminescence, 48-72 h; max response: hits give low values. A digest of the protocol:
as §1

For the next experiment, the system named is KB-3-1. Described as above. As to conditions: Five cell lines viability, CellTiter-Glo ATP luminescence, 48-72 h; max response: hits give low values. A digest of the protocol:
as §1

The subject of another experiment is NIH3T3. Described as above. The settings on record: Five cell lines viability, CellTiter-Glo ATP luminescence, 48-72 h; max response: hits give low values. A digest of the protocol:
as §1

Experiment [2] concerns HACAT. In words: qHTS assay to identify novel small-molecules to repurpose for Merkel cell carcinoma treatment (AID 1296009). The settings on record: MCC and control cell lines, CellTiter-Glo viability, 72 h; at 44.8 µM (top of the series) unless noted. A digest of the protocol:
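Cells exposed to NPC (8-point) and MIPE (11-point) compound dilutions for 72 hr at 37 degree celsius; viability read by CellTiter-Glo luminescence, normalized to no-cell and DMSO in-plate controls.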
Background: qHTS replaces the single test concentration by a dilution series.
Note: nearly all actives have a fitted effect of over 60% in size.

As to `C=C1C(OC(C)=O)C(=O)C2C(C)(C)C(O)CCC2(C)C1CC(OC(C)=O)/C(C)=C/COC(C)=O` (configuration not stated), the max response is -6.92% with CRL-7250, -10.7% in the experiment with HEK293, 5.46% with KB-3-1 and -4.73% in the experiment with NIH3T3. Also, the outcome with HaCat [1] was inactive. For the same compound, in the experiment on HACAT [2], the outcome is “inactive [at 17.4 µM]”.
Regarding `CC[C@H](NC(=O)c1c(O)c(-c2ccccc2)nc2ccccc12)c1ccccc1`, the result in the experiment on CRL-7250, in the experiment on HaCat [1], with NIH3T3 and with HACAT [2] was inactive. The values for the max response in the experiment with HEK293 and in the experiment on KB-3-1 were -9.53% and -1.35%, respectively.
As to `Cc1ccc(-c2c(-c3nn(C)c4ncnc(N5CCC(N6CCCCC6)C5)c34)cnn2C)cc1` (configuration not stated), the compound was classed as inactive in the experiment with CRL-7250, with HaCat [1], in the experiment on KB-3-1 and in the experiment on HACAT [2]. In addition, the results for the max response in the experiment on HEK293 and in the experiment with NIH3T3 were -1.32% and 4.76%, respectively.
Regarding `COc1cc(C(=O)OC[C@@]2(O)CO[C@@H](O[C@H]3[C@H](Oc4ccc(O)cc4)O[C@H](CO)[C@@H](O)[C@@H]3O)[C@@H]2O)cc(OC)c1O`, the call with CRL-7250 and in the experiment on HaCat [1] was inactive. Also, the max response with HEK293 is -3.3%; in the experiment on KB-3-1, -0.593%; in the experiment with NIH3T3 it was -1.11%. In addition, the outcome in the experiment on HACAT [2] is “inactive [at 17.4 µM]”.
For the compound `COc1c2c(c(C)c3c1C(=O)OC3)OC1(C)CC(O)C34OC(OC)(CC(O)C3(C)C1C2)OC4(C)C` (configuration not stated), the max response in the experiment with CRL-7250 was 0.784%; in the experiment with HEK293, -15.9%; in the experiment with KB-3-1, 4.03%; in the experiment with NIH3T3 it was 1.57%. The call in the experiment on HaCat [1] was inactive. In addition, the outcome in the experiment with HACAT [2] was “inactive [at 17.4 µM]”.
`CC(=O)OC[C@]12[C@H](OC(C)=O)[C@H](OC(=O)c3ccccc3)[C@@H]3[C@@H](OC(C)=O)[C@]1(OC3(C)C)[C@H](C)C[C@H](OC(=O)c1ccccc1)[C@@H]2OC(=O)c1ccccc1`: the outcome with CRL-7250 and in the experiment on HaCat [1] was inactive. Also, the max response was -0.732% with HEK293, -5.99% with KB-3-1 and -7.63% in the experiment with NIH3T3. Besides, the outcome with HACAT [2] is “inactive [at 17.4 µM]”.
Turning to `COc1c(C)c(OCC(O)C(C)(C)O)cc2c1CNC2=O` (configuration not stated), the max response is 2.44% in the experiment on CRL-7250, -3.96% with HEK293, 5.28% in the experiment on KB-3-1 and -1.72% in the experiment on NIH3T3. Further, the compound was classed as inactive in the experiment on HaCat [1] and with HACAT [2].
On to `CC1=CC(=O)C2C(C)(C)CCC[C@]2(C)[C@H]1CC[C@H](C)CC(=O)O` (some centres not stated), for which the max response in the experiment on CRL-7250 is -2.16%; in the experiment on HEK293, -12.7%. For the same compound, the result in the experiment with HaCat [1], with KB-3-1, in the experiment on NIH3T3 and with HACAT [2] was inactive.
Consider `COc1ccc(C(=O)CC(=O)O)c2c1C=CC(C)(C)O2`, for which the compound was classed as inactive with CRL-7250, in the experiment with HaCat [1] and in the experiment with HACAT [2]. The max response with HEK293 is -7.49%; in the experiment on KB-3-1, 7.77%; in the experiment on NIH3T3, -1.38%.
For the compound `C[C@@H]1O[C@@H](O[C@H]2[C@H](O)[C@@H](O)[C@H](OC(=O)[C@]34CCC(C)(C)C[C@H]3C3=CCC5[C@@]6(C)CC[C@H](O[C@@H]7O[C@H](C(=O)O)[C@@H](O)[C@H](O)[C@H]7O)C(C)(C)C6CC[C@@]5(C)[C@]3(C)CC4)O[C@@H]2CO)[C@H](O)[C@H](O)[C@H]1O` (some centres not stated), the outcome in the experiment on CRL-7250 and in the experiment on HaCat [1] was inactive. Besides, the max response is -4.26% in the experiment with HEK293, -0.526% in the experiment with KB-3-1 and -1.98% with NIH3T3. Also, the outcome in the experiment on HACAT [2] is “inactive [at 9.27 µM]”.
Regarding `COC(=O)C1=CO[C@@H](O[C@@H]2O[C@H](CO)[C@@H](O)[C@H](O)[C@H]2O)[C@@H]2[C@@H](C(=O)O)CC[C@H]12`, the max response is -20% in the experiment with CRL-7250, -0.168% with HEK293, 3.46% in the experiment on KB-3-1 and 0.607% in the experiment with NIH3T3. In the experiment with HaCat [1], the compound was called inactive. Further, the outcome in the experiment with HACAT [2] was “inactive [at 17.4 µM]”.
Turning to `CC12CC34CC(O)C5C(CO)(CO)CC(=O)CC5(C)C3CC1C2C4` (configuration not stated), the max response in the experiment with CRL-7250 is -4.91%; in the experiment with HEK293, -0.711%; with KB-3-1, 0.93%; in the experiment with NIH3T3, 2.14%. Further, the outcome in the experiment with HaCat [1] and in the experiment on HACAT [2] was inactive.
As for `CC(C)c1ccc2c(c1)C(O)CC1C(C)(CO)CCCC21C` (configuration not stated), the max response was -14% in the experiment on CRL-7250, -7.86% with HEK293, 9.46% in the experiment with KB-3-1 and -1.6% in the experiment on NIH3T3. For the same compound, the result in the experiment on HaCat [1] and with HACAT [2] was inactive.
Turning to `CSC(=O)OCC1=C[C@@H]2OC(=O)C3=CO[C@@H](O[C@@H]4O[C@H](CO)[C@@H](O)[C@H](O)[C@H]4O)[C@H]1[C@@H]32`, the values for the max response in the experiment on CRL-7250, in the experiment with HEK293 and in the experiment on NIH3T3 were -1.2%, -0.187% and 1.53%, respectively. Also, the compound was classed as inactive in the experiment on HaCat [1] and in the experiment with KB-3-1. Further, the outcome with HACAT [2] is “inactive [at 17.4 µM]”.
As to `O=C(NC/C=C/CN1CCN(c2cccc(Cl)c2Cl)CC1)c1ccc(-c2ccccn2)cc1`, the max response in the experiment on CRL-7250 was -4.15%; with KB-3-1, -2.38%; in the experiment with NIH3T3 it was 2.53%. The Potency with HEK293 is 13 µM (active). Besides, the compound was called inactive in the experiment with HaCat [1] and in the experiment on HACAT [2].
`CC(=O)O[C@@H]1C=C2[C@H](CC[C@@]3(C)[C@@]2(O)CC[C@H]2Cc4c([nH]c5ccccc45)[C@@]23C)O[C@@H]1C(C)(C)O`: the max response is -3.54% in the experiment on CRL-7250, -5.86% in the experiment on HEK293, 6.54% in the experiment with KB-3-1 and 3.65% in the experiment with NIH3T3. Moreover, in the experiment with HaCat [1], the compound was classed as inactive. In addition, the outcome in the experiment with HACAT [2] was “inactive [at 17.4 µM]”.
Take `C=C1CCC2[C@](C)(CO)CCC[C@@]2(C)[C@@H]1CCC1=CCOC1=O` (some centres not stated): the max response in the experiment on CRL-7250 was -10.5%; with HEK293, -0.138%; in the experiment on KB-3-1, 5.6%; with NIH3T3, -5.66%. In addition, the compound was called inactive in the experiment on HaCat [1] and in the experiment on HACAT [2].
